# Source: PubChem BioAssay (NCATS)
# Where “and” joins values, the source holds several entries; their conditions need not be identical. Identical values can stand only once. Inconclusive results are not listed. The source holds several records for some structures; these can differ, active in one and inactive in another. Calls of active or inactive are those of the source. Unless noted, calls follow the shape of the full dose curve.
# Experiments:
# [1] = AP1 Signaling Pathway (AID 357; active = well fitted curve in either direction with a large enough effect, not every such curve was filed as active; also: % is scaled to controls: 0 for no effect and ±100 for the full control effect); settings: ME-180 (cervical carcinoma) AP-1-bla reporter, EGF-induced, beta-lactamase ratio, 5 h
# Outline: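 AP-1-bla ME-180 cells with beta-lactamase reporter under AP-1 response element, stimulated with EC50 EGF; compounds titrated, 5 hours at 37 degrees Celsius. CCF4 read at 460/530 nm ratio; positive and negative modulators judged by AC50.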
# [2] = NFAT Signaling Pathway (AID 444; active = well fitted curve in either direction with a large enough effect, not every such curve was filed as active;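 also: carbachol stimulus at about its EC50 of 1 µM final; % is scaled to controls: 0 for no effect and ±100 for the full control effect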); settings: Jurkat NFAT-bla M1, carbachol, beta-lactamase ratio, 5 h
# Outline: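 Jurkat cells with NFAT-driven β-lactamase reporter and co-expressed M1 receptor, stimulated with carbachol (final 1 uM, ~EC50), compound titration, 5 h at 37 °C. CCF4 loaded 1 h at RT; 460/530 nm ratio gave %activity and AC50.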
# [3] = biological target: Cytochrome P450 1A2 (Homo sapiens) (UniProt P05177); test: p450-cyp1a2 (AID 410); settings: recombinant CYP1A2, luciferin-ME demethylation, luminescence; series mostly up to 25.6 µM; also: potency is read from the fitted curve at half-maximal effect;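 as to activity change, negative = inhibition: -100% = full effect of reference inhibitor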
# Sequence of Cytochrome P450 1A2 (Homo sapiens) (P05177 whole entry, looked up): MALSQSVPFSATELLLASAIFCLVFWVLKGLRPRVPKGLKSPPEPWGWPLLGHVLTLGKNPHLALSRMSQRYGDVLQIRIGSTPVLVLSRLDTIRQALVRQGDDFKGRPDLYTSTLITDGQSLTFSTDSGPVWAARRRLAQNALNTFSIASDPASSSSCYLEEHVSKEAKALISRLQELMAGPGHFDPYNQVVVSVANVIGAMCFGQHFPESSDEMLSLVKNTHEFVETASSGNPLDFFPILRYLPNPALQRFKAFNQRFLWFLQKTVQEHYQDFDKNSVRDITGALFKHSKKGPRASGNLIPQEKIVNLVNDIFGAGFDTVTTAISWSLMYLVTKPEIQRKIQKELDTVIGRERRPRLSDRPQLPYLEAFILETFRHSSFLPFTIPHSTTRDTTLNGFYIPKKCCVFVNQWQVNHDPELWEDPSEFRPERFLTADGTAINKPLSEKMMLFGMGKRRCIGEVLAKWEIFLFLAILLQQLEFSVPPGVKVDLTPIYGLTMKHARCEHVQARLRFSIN
# Outline: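 Read-out is luminescence from luciferin produced by CYP1A2 demethylation of Luciferin-ME (100uM, at Km). Detection reagent stopped the 60 min NADPH-dependent reaction; signals were normalized to 57 uM furafylline.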
# [4] = biological target: Lysosomal acid glucosylceramidase (Homo sapiens) (UniProt P04062); test: Glucocerebrosidase-p2 (AID 348; in the data active = potency below about 10 µM; also: potency is read from the fitted curve at half-maximal effect); settings: purified GBA, blue fluorogenic substrate, 40 min
# Sequence of Lysosomal acid glucosylceramidase (Homo sapiens) (P04062 whole entry, looked up): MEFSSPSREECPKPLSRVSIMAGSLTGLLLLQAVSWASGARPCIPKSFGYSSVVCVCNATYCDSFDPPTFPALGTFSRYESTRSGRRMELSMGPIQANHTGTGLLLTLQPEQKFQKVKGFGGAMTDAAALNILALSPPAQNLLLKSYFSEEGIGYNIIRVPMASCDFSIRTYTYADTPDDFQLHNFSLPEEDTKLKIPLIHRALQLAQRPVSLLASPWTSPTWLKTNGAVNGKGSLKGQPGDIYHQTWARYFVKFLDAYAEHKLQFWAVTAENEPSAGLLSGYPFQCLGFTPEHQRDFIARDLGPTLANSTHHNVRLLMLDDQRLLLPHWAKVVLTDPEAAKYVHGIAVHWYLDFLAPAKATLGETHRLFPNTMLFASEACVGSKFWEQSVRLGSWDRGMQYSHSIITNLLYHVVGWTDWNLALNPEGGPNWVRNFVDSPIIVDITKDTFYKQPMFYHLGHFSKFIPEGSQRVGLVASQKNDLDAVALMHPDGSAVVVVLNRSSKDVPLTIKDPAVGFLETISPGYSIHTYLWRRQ
# Outline: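 Normal human glucocerebrosidase (0.2 nM) with blue fluorogenic substrate (80 uM final) in citrate/phosphate pH 5.9 with 10mM sodium taurocholate, 0.01% tween-20; 40 min RT, NaOH/glycine stop; fluorescence Ex 365/Em 440; AC50 from a titration from 0.6 nM upwards.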
# [5] = Cell Viability - BJ (AID 421); settings: BJ fibroblast viability, qHTS;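 also: potency is read from the fitted curve at half-maximal effect; cells exposed to compound for 40 hours at 37 °C before readout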
# Outline: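 Cytotoxicity as drop in intracellular ATP (CellTiter-Glo, 20 min RT) after 40 hr compound exposure of BJ fibroblasts at 37 °C. Titrations scaled between DMSO and 100 uM tamoxifen, Hill-fitted for AC50.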
# [6] = Cell Viability - Jurkat (AID 426;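 active = dose-dependent loss of cell ATP signal giving a full or clear fitted curve, ranked by lower potency value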;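 also: potency is read from the fitted curve at half-maximal effect; cells exposed to compound for 40 hours at 37 °C before ATP read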); settings: qHTS
# Outline: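 Cytotoxicity was scored as loss of cellular ATP, measured by luciferase-based luminescence, in Jurkat clone E6-1 cells after 40 h compound treatment; tamoxifen and doxorubicin served as positive controls.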
# [7] = Cell Viability - Hek293 (AID 427;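 active = compounds whose dose-response curve shows a full or clear partial loss of cell viability, called from curve shape rather than a numeric limit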;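 also: potency is read from the fitted curve at half-maximal effect; cells exposed to compound for 40 hours at 37 °C before reading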); settings: qHTS
# Outline: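 Luminescent ATP content (CellTiter-Glo, 20 min at room temperature) was measured after a 40 hr, 37 °C compound exposure of HEK293 cells. AC50 values came from Hill-equation fits of qHTS concentration-response data normalized to DMSO and 100 uM tamoxifen.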
# [8] = Cell Viability - HepG2 (AID 433); settings: qHTS;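 also: potency is read from the fitted curve at half-maximal effect; potency for ATP loss meaning cytotoxicity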
# Outline: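 HepG2 hepatocellular carcinoma cells (1500/well) were treated with compounds for 40 h at 37 °C in complete medium; intracellular ATP was read by CellTiter-Glo luminescence. Data were normalized to DMSO and 100 uM tamoxifen, and AC50 came from Hill fits.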
# [9] = Cell Viability - MRC5 (AID 434); settings: MRC5 lung fibroblast viability, qHTS;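 also: potency is read from the fitted curve at half-maximal effect; potency reflects cytotoxicity seen as loss of intracellular ATP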
# Outline: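 ATP luminescence read-out (CellTiter-Glo, 20 min RT) after 40 hr, 37 °C compound exposure of 1500 MRC5 cells/well. Data normalized to DMSO (basal) and 100 uM tamoxifen (100% inhibition); AC50 from standard Hill equation.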
# [10] = Cell Viability - SK-N-SH (AID 435); settings: SK-N-SH neuroblastoma cell viability qHTS;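 also: potency is read from the fitted curve at half-maximal effect; compound exposure lasted 40 h at 37 °C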
# Outline: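 SK-N-SH human neuroblastoma cells (1500/well) were exposed to compounds in complete medium for 40 h at 37 °C, and intracellular ATP was then measured by CellTiter-Glo luminescence. AC50 was taken from Hill fits, normalized to DMSO and 100 uM tamoxifen.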
smiles,measurement,setting,value
N=c1c[n+](N2CCOCC2)[n-]o1,"activity change, negative = inhibition",[1]; at 17.2 µM (top of the series),18.9% (inactive)
same,"activity change, negative = inhibition",[1]; at 38 µM (top of the series),9.68% (inactive)
same,"activity change, negative = inhibition",[2]; at 38 µM (top of the series),3.52% (inactive)
Cc1c(Cl)cccc1Nc1ccccc1C(=O)O,"activity change, negative = inhibition",[1]; at 17.2 µM (top of the series),-25.1% (inactive) and -19.5% (inactive)
same,Potency,[3],3.16 µM (active)
same,"activity change, negative = inhibition",[2]; at 17.2 µM (top of the series),-35.5% (inactive)
C=Cc1c(C)c2cc3[nH]c(cc4nc(cc5nc(cc1[nH]2)C(C)=C5CCC(=O)O)C(CCC(=O)O)=C4C)c(C)c3C=C,"activity change, negative = inhibition",[1]; at 38 µM (top of the series),-5.02% (inactive)
same,Potency,[3],6.31 µM (active)
same,"activity change, negative = inhibition",[2]; at 38 µM (top of the series),10.7% (inactive)
NC(N)=NCCC[C@H](N)C(=O)O,"activity change, negative = inhibition",[1]; at 38 µM (top of the series),-0.498% (inactive)
same,Potency,[3],inactive and 31.6 µM (active)
same,"activity change, negative = inhibition",[2]; at 38 µM (top of the series),-0.248% (inactive)
Cc1cccc(Nc2cc(Cl)nc(SCC(=O)O)n2)c1C,Potency,[4],> 11.4 µM (inactive)
same,"activity change, negative = inhibition",[1]; at 7.69 µM (top of the series),3.12% (inactive)
same,Potency,[3],inactive
same,"activity change, negative = inhibition",[2]; at 7.69 µM (top of the series),11.7% (inactive)
COc1ccc2c(c1)C(=O)N(CCc1ccc(S(=O)(=O)NC(=O)NC3CCCCC3)cc1)C(=O)C2(C)C,"activity change, negative = inhibition",[1]; at 17.2 µM (top of the series),12.1% (inactive)
same,Potency,[3],inactive
Nc1ccc(S(=O)(=O)Nc2nccs2)cc1,"activity change, negative = inhibition",[1]; at 17.2 µM (top of the series),-3.49% (inactive)
same,Potency,[3],inactive
same,Potency,[5],> 92 µM (inactive)
same,Potency,[6],> 92 µM (inactive)
same,Potency,[7],> 92 µM (inactive)
same,Potency,[8],> 92 µM (inactive)
same,Potency,[9],> 92 µM (inactive)
same,Potency,[10],> 92 µM (inactive)
same,"activity change, negative = inhibition",[2]; at 17.2 µM (top of the series),2.2% (inactive)
CC(=O)c1ccc2c(c1)N(CCCN(C)C)c1ccccc1S2,"activity change, negative = inhibition",[1]; at 17.2 µM (top of the series),24.3% (inactive)
same,Potency,[3],1.58 µM (active)
O=C(CCCN1CCN(c2ccccn2)CC1)c1ccc(F)cc1,"activity change, negative = inhibition",[1]; at 17.2 µM (top of the series),7.66% (inactive)
C[C@]12CC[C@@H]3c4ccc(O)cc4CC[C@H]3[C@@H]1CCC2=O,"activity change, negative = inhibition",[1]; at 17.2 µM (top of the series),-1.97% (inactive)
same,"activity change, negative = inhibition",[2]; at 17.2 µM (top of the series),-19.8% (inactive)
O=c1cc(CO)occ1O,Potency,[3],inactive
CCOc1ccc2ccccc2c1C(=O)N[C@@H]1C(=O)N2[C@@H]1SC(C)(C)[C@@H]2C(=O)O,"activity change, negative = inhibition",[1]; at 17.2 µM (top of the series),0.437% (inactive)
same,Potency,[3],inactive
same,"activity change, negative = inhibition",[2]; at 17.2 µM (top of the series),1.54% (inactive)
CCCCCCCCCCCCCCCC(=O)NCCO,"activity change, negative = inhibition",[1]; at 38 µM (top of the series),11.1% (inactive)
same,"activity change, negative = inhibition",[2]; at 38 µM (top of the series),9.44% (inactive)
Oc1cccc(O)c1,Potency,[5],> 92 µM (inactive)
same,Potency,[7],> 92 µM (inactive)
same,Potency,[8],> 92 µM (inactive)
same,Potency,[9],> 92 µM (inactive)
Nc1ncnc2c1ncn2[C@@H]1O[C@H](CO)[C@@H](O)[C@H]1O,"activity change, negative = inhibition",[2]; at 17.2 µM (top of the series),-4.17% (inactive)
CC[C@H]1CN2CCc3cc(OC)c(OC)cc3[C@@H]2C[C@@H]1C[C@H]1NCCc2cc(OC)c(OC)cc21,"activity change, negative = inhibition",[1]; at 17.2 µM (top of the series),-119% (active)
same,"activity change, negative = inhibition",[2]; at 17.2 µM (top of the series),-131% (active)
Cc1c(O)cccc1C(=O)N[C@@H](CSc1ccccc1)[C@H](O)CN1C[C@H]2CCCC[C@H]2C[C@H]1C(=O)NC(C)(C)C,Potency,[5],25.2 µM (active)
same,Potency,[6],31.8 µM (active)
same,Potency,[7],24.4 µM (active)
same,Potency,[8],24.6 µM (active)
same,Potency,[9],31.7 µM (active)
same,Potency,[10],24.5 µM (active)
CCCCCCCCCCCCOS(=O)(=O)O,Potency,[5],> 92 µM (inactive)
same,Potency,[6],> 92 µM (inactive)
same,Potency,[7],> 92 µM (inactive)
same,Potency,[8],> 92 µM (inactive)
same,Potency,[9],> 92 µM (inactive)
same,Potency,[10],> 92 µM (inactive)
CCC(=O)c1ccc(O)cc1,"activity change, negative = inhibition",[1]; at 17.2 µM (top of the series),-4.26% (inactive)
same,"activity change, negative = inhibition",[2]; at 17.2 µM (top of the series),-1.37% (inactive)
CC1(C)OC(=O)NC1=O,"activity change, negative = inhibition",[1]; at 17.2 µM (top of the series),5.67% (inactive)
same,Potency,[3],inactive
same,"activity change, negative = inhibition",[2]; at 17.2 µM (top of the series),-1.86% (inactive)
OCC(O)CN1CCN(c2ccccc2)CC1 (centres undefined),"activity change, negative = inhibition",[1]; at 17.2 µM (top of the series),-1.76% (inactive)
same,"activity change, negative = inhibition",[2]; at 17.2 µM (top of the series),8.65% (inactive)
O=C1O[C@H]([C@@H](O)CO)C(O)=C1O,Potency,[5],> 92 µM (inactive)
same,Potency,[6],> 92 µM (inactive)
same,Potency,[7],> 92 µM (inactive)
same,Potency,[8],> 92 µM (inactive)
same,Potency,[9],> 92 µM (inactive)
same,Potency,[10],> 92 µM (inactive)
CCCn1cnc2c1c(=O)n(CCCCC(C)=O)c(=O)n2C,"activity change, negative = inhibition",[1]; at 38 µM (top of the series),-2.42% (inactive)
same,Potency,[3],12.6 µM (active)
same,"activity change, negative = inhibition",[2]; at 38 µM (top of the series),9.62% (inactive)
C[C@@H]1C[C@H]2[C@@H]3C[C@H](F)C4=CC(=O)C=C[C@]4(C)[C@@]3(F)[C@@H](O)C[C@]2(C)[C@@]1(O)C(=O)CO,"activity change, negative = inhibition",[1]; at 17.2 µM (top of the series),-11.1% (inactive)
same,"activity change, negative = inhibition",[2]; at 17.2 µM (top of the series),-28.6% (inactive)
NC(=O)c1ncn([C@@H]2O[C@H](CO)[C@@H](O)[C@H]2O)n1,Potency,[5],> 92 µM (inactive)
same,Potency,[6],> 92 µM (inactive)
same,Potency,[8],> 92 µM (inactive)
same,Potency,[9],> 92 µM (inactive)
same,Potency,[10],> 92 µM (inactive)
CC12CCC(CC1)C(C)(C)O2,Potency,[5],> 92 µM (inactive)
same,Potency,[6],> 92 µM (inactive)
same,Potency,[7],> 92 µM (inactive)
same,Potency,[8],> 92 µM (inactive)
same,Potency,[9],> 92 µM (inactive)
same,Potency,[10],> 92 µM (inactive)
NC(=O)N/N=C/c1ccc([N+](=O)[O-])o1,Potency,[5],> 92 µM (inactive)
same,Potency,[9],> 92 µM (inactive)
same,Potency,[10],> 92 µM (inactive)
